Experimental data published in PubChem BioAssay (NCI).
This is part of a sample that, as a whole, favours compounds with a hit. Of some 79,000 tested, about 15% had one in any assay. Values without a mark were called inactive. Calls of active or inactive are those of the source. Rule as the data show it: active = growth inhibition above about 70%; inactive = the rest.

Legend:
[1] = NCI Yeast Anticancer Drug Screen. Data for the rad50 strain (AID 155);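 also: 0% = growth of vehicle-only cultures of the same strain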; conditions: S. cerevisiae rad50 strain growth inhibition, active compounds read high
Method in brief: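 DNA repair mutant yeast, compound exposure, growth read-out; inhibition is taken relative to vehicle.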

[2] = NCI Yeast Anticancer Drug Screen. Data for the mec2-1 strain (AID 157); conditions: S. cerevisiae mec2-1 strain, active compounds read high
Method in brief: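 Each compound was tested on mec2-1 yeast, a strain altered in DNA damage repair or cell cycle control. Growth inhibition is reported relative to vehicle.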

[3] = NCI Yeast Anticancer Drug Screen. Data for the sgs1 mgt1 strain (AID 161);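 also: 0% = growth of cultures given vehicle only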; conditions: S. cerevisiae sgs1 mgt1 strain, active compounds read high
Method in brief: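 Read-out: growth inhibition vs vehicle controls. Cells: mutant yeast strain deficient in DNA damage repair.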

[4] = NCI Yeast Anticancer Drug Screen. Data for the cln2 rad14 strain (AID 165);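 also: 0% = growth equal to vehicle treated cultures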; conditions: S. cerevisiae cln2 rad14 strain, active compounds read high
Method in brief: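 Test compounds were added to cln2 rad14 yeast cultures; inhibition of growth was then determined by comparison with vehicle treatment.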

[5] = NCI Yeast Anticancer Drug Screen. Data for the bub3 strain (AID 167); conditions: S. cerevisiae bub3 mutant strain, active compounds read high
Method in brief: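 In this screen, a yeast mutant lacking normal mitotic checkpoint function is challenged with compound. Relative growth versus vehicle gives the inhibition value.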

[6] = NCI Yeast Anticancer Drug Screen. Data for the mlh1 rad18 strain (AID 175); conditions: S. cerevisiae mlh1 rad18 strain growth inhibition, active compounds read high
Method in brief: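 Inhibition values reflect reduced growth of mutant yeast versus vehicle-treated controls following compound exposure; the mutations affect DNA damage repair.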

[7] = at 5.0 µM (retest, dose inferred, filed as 0.5)
[8] = at 50.0 µM (retest, dose inferred, filed as 5.0)

Structure (SMILES) | growth inhibition [1, 7] | growth inhibition [1, 8] | growth inhibition ([1]; at 50.0 µM) | growth inhibition [2, 7] | growth inhibition [2, 8] | growth inhibition ([2]; at 50.0 µM) | growth inhibition [3, 7] | growth inhibition [3, 8] | growth inhibition ([3]; at 50.0 µM) | growth inhibition [4, 7] | growth inhibition [4, 8] | growth inhibition ([4]; at 50.0 µM) | growth inhibition [5, 7] | growth inhibition [5, 8] | growth inhibition ([5]; at 50.0 µM) | growth inhibition [6, 7] | growth inhibition [6, 8] | growth inhibition ([6]; at 50.0 µM)
Cc1cccc(NC(=O)Oc2ccc(Cl)c3cccnc23)c1 | 75% (active) | 99% (active) | 88.5% (active) | 57% | 99% (active) | 88.7% (active) | 97% (active) | 99% (active) | 91.8% (active) | 95% (active) | 99% (active) | 89.9% (active) | 82% (active) | 67% | 85.5% (active) | 72% (active) | 99% (active) | 88.8% (active)
CC(Nc1cc(Cl)cc(Cl)c1)c1ccncc1 (stereo not given) | 1% | 98% (active) | 37.2% | -26% | 98% (active) | 56.4% | -31% | 91% (active) | 43% | 22% | 98% (active) | 22% | -59% | 99% (active) | 43.5% | -10% | 98% (active) | 42.5%
O=[N+]([O-])c1cc2ccc(O)cc2c2ccccc12 | -1% | 89% (active) | 93.5% (active) | -8% | 85% (active) | 94.2% (active) | 10% | 86% (active) | 96.3% (active) | -1% | 60% | 95.2% (active) | -3% | 86% (active) | 96.2% (active) | -7% | 91% (active) | 93.7% (active)
C1Cc2c3c4c(c5c2C(C1)CCC5)CCCC4CCC3 | -5% | 8% | -11.5% | 1% | 17% | 10.3% | -1% | 13% | 0% | 3% | -1% | 34.2% | 15% | 8% | -0.85% | -1% | 10% | -2.25%
CC1CCC2(OC1)OC1CC3C4CCC5CC(OC6OC(COC7OC(CO)C(O)C(O)C7O)C(OC7OC(C)C(O)C(O)C7O)C(O)C6OC6OC(CO)C(O)C(O)C6O)CCC5(C)C4CCC3(C)C1C2C (stereo not given) | 0% | 99% (active) | 99.2% (active) | -1% | 100% (active) | 99.8% (active) | 16% | 97% (active) | 99.8% (active) | -2% | 99% (active) | 99.5% (active) | 15% | 100% (active) | 99.6% (active) | 2% | 100% (active) | 99.7% (active)
COc1ccc2nc3cc([N+](=O)[O-])ccc3c(NCCO)c2c1 | -24% | 77% (active) | 58.5% | -9% | 66% | 47.8% | -26% | 80% (active) | 44.6% | -6% | 89% (active) | 75.1% (active) | -18% | 30% | 49% | 4% | 82% (active) | 49.9%
O=C1C(=O)c2cc(Br)cc([N+](=O)[O-])c2-c2ccc(Br)cc21 | 68% | 96% (active) | 95.5% (active) | 52% | 96% (active) | 98.3% (active) | 83% (active) | 93% (active) | 97.1% (active) | 21% | 92% (active) | 96.6% (active) | 38% | 94% (active) | 98.3% (active) | 89% (active) | 97% (active) | 98.4% (active)
CCCCC#CC(=O)OCCC | -1% | 2% | 26.6% | 0% | 2% | 15.8% | 2% | 2% | 22.4% | -1% | -1% | 85.5% (active) | 1% | 0% | -22.4% | -2% | -1% | -9.75%
CCN(CC)C(=S)N/N=C(/c1ccccc1)c1ccccn1 | 42% | 96% (active) | 70.7% (active) | 92% (active) | 97% (active) | 76.9% (active) | 44% | 97% (active) | 81.8% (active) | 80% (active) | 95% (active) | 81.8% (active) | 95% (active) | 96% (active) | 85.2% (active) | 96% (active) | 97% (active) | 83.1% (active)
O=Cc1cc(-c2ccccc2)n(-c2ccccc2)c1-c1ccccc1 | 18% | 18% | 64.3% | 2% | -3% | 22.2% | -6% | 16% | 63% | -6% | 27% | 0% | 0% | 9% | 35.9% | -1% | 16% | 47.3%
